The values that follow come from PubChem BioAssay (NCI).

Some test systems named below: HCT-15 colon; HT29 colon; SNB-75 CNS; SNB-19 CNS; U251 CNS; PC-3 prostate; SK-MEL-5 melanoma; UACC-62 melanoma; LOX IMVI melanoma; SK-MEL-28 melanoma; SK-MEL-2 melanoma; EKVX NSCLC; UO-31 renal; TK-10 renal; ACHN renal; CAKI-1 renal; A498 renal; CCRF-CEM leukemia; MOLT-4 leukemia; SN12C renal.
Assay in all cases: NCI-60 one-dose screen, 48 h (100 = growth as untreated, 0 = no growth, -100 = all killed)
Common to all, as to details: 10 µM unless noted

Compounds without any hit were thinned out: in the full panel of roughly 83,000, 20% have a hit.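 Single-concentration screen, 48 h exposure, 96-well plates. Endpoint: percent growth. Below 10 = active.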 A number with no mark means an inactive call. Calls of active or inactive are those of the source.

Regarding `O=S(=O)(NCCCNc1nccc(-c2[nH]c(-c3ccccc3)nc2-c2ccc(Cl)c(O)c2)n1)c1cccc(F)c1`, the growth in the test with HCT-15 colon was 38.6%; with HT29 colon, 61.7%; in the test on SNB-75 CNS it was 104%; in the test on SNB-19 CNS, 82.9%; in the test with U251 CNS it was 64.4%; with PC-3 prostate, 46.8%. Further, the growth in the test with SK-MEL-5 melanoma was 23.5%; in the test on UACC-62 melanoma, 19.3%; in the test with LOX IMVI melanoma it was 39.8%; with SK-MEL-28 melanoma, 25.3%; with SK-MEL-2 melanoma, 18.5%; in the test with EKVX NSCLC, 65.2%. Moreover, the growth was 56.6% in the test on UO-31 renal; 98.2% with TK-10 renal; 57.2% with ACHN renal; 56.1% in the test with CAKI-1 renal; 101% in the test on A498 renal; 32.9% with CCRF-CEM leukemia. Also, in the test with MOLT-4 leukemia, the growth was 40.3%.
For `O=C(O)c1ccc(-n2cc(CNc3cc(F)c(F)c(F)c3)c(-c3ccc(F)cc3)n2)cc1`, the growth was 68.1% with HCT-15 colon; 108% in the test on HT29 colon; 100% in the test with SNB-75 CNS; 95.3% in the test with SNB-19 CNS; 97.8% with U251 CNS; 79.2% in the test on PC-3 prostate. The growth is 81.2% in the test on SK-MEL-5 melanoma; 64.9% in the test on UACC-62 melanoma; 105% with LOX IMVI melanoma; 85.9% in the test with SK-MEL-28 melanoma; 78.7% in the test on SK-MEL-2 melanoma; 91.9% in the test on SN12C renal. Also, the growth in the test on UO-31 renal is 77.4%; in the test on TK-10 renal, 150%; in the test with ACHN renal, 71.4%; with A498 renal it was 97.6%; in the test on CCRF-CEM leukemia, 82.7%; in the test with MOLT-4 leukemia, 74.2%.
As to `NS(=O)(=O)c1ccc(Nc2nc(N/N=C/c3ccc(Cl)cc3)nc(Nc3ccccc3)n2)cc1`, the growth was 76.4% in the test with HCT-15 colon; 34.2% in the test with HT29 colon; 94.3% in the test on SNB-75 CNS; 81.8% in the test with SNB-19 CNS; 54.6% in the test with U251 CNS; 51.7% in the test with PC-3 prostate. The growth with SK-MEL-5 melanoma is 69.1%; with UACC-62 melanoma it was 74.9%; in the test on LOX IMVI melanoma it was 60.4%; in the test on SK-MEL-28 melanoma, 75.3%; with SK-MEL-2 melanoma, 81.7%; in the test with EKVX NSCLC it was 76.6%. Further, the growth in the test on UO-31 renal was 82.1%; in the test with TK-10 renal it was 103%; in the test on ACHN renal it was 90.1%; in the test with CAKI-1 renal, 62.1%; in the test on A498 renal it was 76.3%; in the test on CCRF-CEM leukemia it was 19.4%. Besides, the growth with MOLT-4 leukemia is 1.53% (active).
As to `NC(N)=Nc1ccc(Oc2cccc(Nc3ccc(Br)c(C(F)(F)F)c3)c2)cn1`, the growth is -68.3% (active) with HCT-15 colon; -48.5% (active) in the test with HT29 colon; 9.31% (active) with SNB-75 CNS; -83.5% (active) in the test with SNB-19 CNS; -79.6% (active) in the test with U251 CNS; -92% (active) with PC-3 prostate. For the same molecule, the growth is 16.9% in the test with SK-MEL-5 melanoma; -76.9% (active) in the test on UACC-62 melanoma; -87.6% (active) in the test with LOX IMVI melanoma; -32.1% (active) in the test with SK-MEL-28 melanoma; -45.1% (active) in the test on SK-MEL-2 melanoma; -87.7% (active) in the test with SN12C renal. Further, the growth with UO-31 renal was 38.6%; in the test on TK-10 renal, 7.85% (active); in the test with ACHN renal, 1.96% (active); with CAKI-1 renal, -5.28% (active); in the test on CCRF-CEM leukemia it was 0.633% (active); with MOLT-4 leukemia, -35.6% (active).
Take `CNC(=O)c1cc(N2CCc3cc(NC(=O)Nc4ccc(Cl)c(C(F)(F)F)c4)ccc32)ccn1`: the growth was 28% in the test with HCT-15 colon; 61.2% in the test on HT29 colon; 93.3% in the test with SNB-75 CNS; 61.4% with SNB-19 CNS; 52.4% in the test with U251 CNS; 29% with PC-3 prostate. The growth with SK-MEL-5 melanoma was 46.6%; with UACC-62 melanoma, 51.8%; in the test on LOX IMVI melanoma it was 64.7%; with SK-MEL-28 melanoma, 66.9%; in the test with SK-MEL-2 melanoma it was 88.5%; with SN12C renal, 65.2%. Moreover, the growth was 68.4% with UO-31 renal; 86.6% with TK-10 renal; 38.1% in the test with ACHN renal; 53.9% in the test with CAKI-1 renal; 80.3% in the test on A498 renal; 48.4% in the test on CCRF-CEM leukemia. Moreover, in the test on MOLT-4 leukemia, the growth is 35.6%.
Turning to `CC(C)(C)n1nnnc1C(Nc1cccc2c1OCO2)c1cc2cccc3ccc4cccc1c4c32` (stereo not drawn), the growth with HCT-15 colon is 71%; in the test with HT29 colon, 81.2%; with SNB-75 CNS, 115%; with SNB-19 CNS it was 83.5%; in the test on U251 CNS, 85.9%; in the test with PC-3 prostate, 59.4%. Besides, the growth with SK-MEL-5 melanoma was 85%; with UACC-62 melanoma, 65.3%; in the test with LOX IMVI melanoma it was 86.7%; with SK-MEL-28 melanoma, 94.4%; with EKVX NSCLC, 73.7%; in the test on SN12C renal it was 90.5%. For the same molecule, the growth is 67.8% with UO-31 renal; 116% with TK-10 renal; 85.6% with ACHN renal; 64.5% in the test on CAKI-1 renal; -12.9% (active) in the test on CCRF-CEM leukemia; 67.1% in the test on MOLT-4 leukemia.
As for `COc1ccc(-c2nc3cc(Cl)c(Cl)cc3n2CC(=O)N=Nc2c(O)[nH]c3ccc(OC)cc23)cc1`, the growth with HCT-15 colon was 43.7%; with HT29 colon, 55.2%; in the test with SNB-75 CNS it was 65.3%; with SNB-19 CNS, 80%; in the test with U251 CNS, 77.8%; in the test on PC-3 prostate, 63.8%. For the same molecule, the growth in the test with SK-MEL-5 melanoma was 61.2%; with UACC-62 melanoma it was 53.4%; in the test on LOX IMVI melanoma, 7.13% (active); in the test with SK-MEL-28 melanoma, 48.6%; in the test on EKVX NSCLC, 62.9%; with SN12C renal it was 49.7%. The growth is 69.9% in the test on UO-31 renal; 97.3% with TK-10 renal; 43.5% in the test with ACHN renal; 59.4% in the test on CAKI-1 renal; 61.6% in the test with CCRF-CEM leukemia; 78.7% with MOLT-4 leukemia.
For the molecule `CC(=O)c1ccc(Nc2nc(SCC(C)C)nc(-c3ccc(F)cc3)c2C#N)cc1`, the growth in the test on HCT-15 colon was 104%; with HT29 colon, 107%; in the test with SNB-75 CNS, 125%; with SNB-19 CNS, 112%; in the test with U251 CNS, 104%; in the test with PC-3 prostate it was 108%. Also, the growth in the test on SK-MEL-5 melanoma was 101%; with UACC-62 melanoma, 108%; with LOX IMVI melanoma, 112%; in the test with SK-MEL-28 melanoma, 108%; with EKVX NSCLC, 114%; with SN12C renal, 110%. Also, the growth in the test with UO-31 renal is 115%; in the test on TK-10 renal, 123%; in the test with ACHN renal, 104%; in the test with CAKI-1 renal it was 115%; with A498 renal, 117%; in the test on CCRF-CEM leukemia, 107%. In addition, the growth with MOLT-4 leukemia was 107%.
